Compounds with a hit are over-represented: about 2.9% of the library has one in this group of screens.
ADAM10 inh – ADAM10 inhibition, QFRET primary screen; 0.62% of 370,000 active; inhibition, % at 7 µM; O14672; AID 720582; recombinant ADAM10, EDANS/DABCYL FRET peptide cleavage, 3 h;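 active = inhibition above a per-campaign cutoff equal to the mean of compounds falling between control-based bounds plus 3 SD, cut at about 20% in these data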;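 note: 0% = DMSO wells while the 100% control is not disclosed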
KLK7 zymogen act – proKLK7 (human) activation, primary screen; AID 652039; P49862; activation, % at 7 µM; purified proKLK7, EDANS-DABCYL substrate fluorescence; 100% is mature enzyme control, 0% vehicle; 0.9% of 370,000 active;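 active = activation above the mean of all tested compounds plus 3 SD, computed per campaign excluding outliers beyond control limits, cut at about 13% in these data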
ADAM17 inh – ADAM17 inhibition, QFRET primary screen | 0.83% of 370,000 active | recombinant ADAM17, EDANS/DABCYL FRET peptide cleavage | inhibition, % at 6.95 µM | P78536;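 active = inhibition above the mean of compounds lying between control limits plus 3 SD, set per campaign, cut at about 8.5% in these data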;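 note: 0% = DMSO-only wells as the low control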
PLCg1 inh – PLC-gamma1 (human) inhibition, primary screen; inhibition, % at 12.2 µM; purified PLC-gamma1, fluorogenic substrate, fluorescence; P19174; 0.84% of 370,000 active; in the data active = inhibition above about 9.5%
Target sequence (P19174 whole entry, looked up): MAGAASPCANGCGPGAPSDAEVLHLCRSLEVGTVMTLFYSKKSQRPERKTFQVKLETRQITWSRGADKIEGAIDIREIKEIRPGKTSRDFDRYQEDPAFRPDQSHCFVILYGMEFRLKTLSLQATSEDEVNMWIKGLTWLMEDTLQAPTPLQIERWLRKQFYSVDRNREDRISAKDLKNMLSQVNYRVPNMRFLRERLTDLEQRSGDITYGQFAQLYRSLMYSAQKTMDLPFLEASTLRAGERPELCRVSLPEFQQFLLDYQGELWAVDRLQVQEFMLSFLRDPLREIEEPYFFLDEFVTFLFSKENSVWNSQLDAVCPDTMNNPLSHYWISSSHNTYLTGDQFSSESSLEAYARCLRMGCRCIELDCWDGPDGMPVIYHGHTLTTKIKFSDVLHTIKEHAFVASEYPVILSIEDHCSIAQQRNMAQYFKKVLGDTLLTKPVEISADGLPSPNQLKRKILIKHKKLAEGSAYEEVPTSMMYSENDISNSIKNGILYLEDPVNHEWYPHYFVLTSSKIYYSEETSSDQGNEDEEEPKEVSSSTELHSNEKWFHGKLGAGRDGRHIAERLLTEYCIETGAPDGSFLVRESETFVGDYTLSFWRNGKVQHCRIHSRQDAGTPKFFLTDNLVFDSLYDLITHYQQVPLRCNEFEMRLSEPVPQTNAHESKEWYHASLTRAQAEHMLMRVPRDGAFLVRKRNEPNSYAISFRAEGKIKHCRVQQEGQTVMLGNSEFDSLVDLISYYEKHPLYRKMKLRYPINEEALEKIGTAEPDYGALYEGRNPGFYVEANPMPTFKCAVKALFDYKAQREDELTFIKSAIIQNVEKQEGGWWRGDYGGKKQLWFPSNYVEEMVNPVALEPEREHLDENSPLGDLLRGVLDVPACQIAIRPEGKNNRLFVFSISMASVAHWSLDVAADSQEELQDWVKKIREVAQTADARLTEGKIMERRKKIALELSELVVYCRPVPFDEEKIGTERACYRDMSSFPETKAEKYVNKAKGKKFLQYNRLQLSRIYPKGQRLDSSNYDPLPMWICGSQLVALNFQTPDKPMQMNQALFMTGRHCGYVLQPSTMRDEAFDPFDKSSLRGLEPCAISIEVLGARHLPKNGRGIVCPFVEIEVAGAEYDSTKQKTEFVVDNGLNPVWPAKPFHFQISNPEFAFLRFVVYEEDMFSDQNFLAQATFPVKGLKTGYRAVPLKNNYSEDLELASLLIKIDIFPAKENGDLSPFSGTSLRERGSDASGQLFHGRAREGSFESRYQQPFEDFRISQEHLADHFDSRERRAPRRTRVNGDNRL
PLC-beta3 inh – PLC-beta3 (human) inhibition, primary screen; Q01970; Purified PLC-beta3, fluorogenic substrate, fluorescence; inhibition, % at 12.2 µM; 0.18% of 370,000 active; in the data active = inhibition above about 11%;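 note: 0% = median of compound wells on plate and 100% = full blocker control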
ADAM10 confirm – human ADAM10 inhibition, confirmation. ADAM10 QFRET peptide cleavage, EDANS fluorescence. 1% of 2,100 active. shares compounds with ADAM10 inh. inhibition, % at 6.95 µM;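 active = inhibition above about 20% chosen separately for each screening run, limit read from the data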;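 note: 0% = DMSO wells and 100% = marimastat wells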
ADAM17 ctr – ADAM17 inhibition, counter-screen for ADAM10 exosite hits | shares compounds with ADAM10 inh | ADAM17 QFRET peptide cleavage, EDANS fluorescence | inhibition, % at 6.95 µM | 0.5% of 2,100 active | AID 743214;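 active = mean triplicate inhibition above the solvent-only control wells' mean plus 3 SD, cut at about 12% in these data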;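 note: 0% = DMSO wells and 100% = marimastat wells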
ADAM10 ctr – ADAM10 inhibition, counter-screen for ADAM17 exosite hits; shares compounds with ADAM17 inh; recombinant ADAM10, EDANS/DABCYL FRET peptide cleavage, 3 h; inhibition, % at 6.95 µM; 47% of 2,900 active;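 active = mean inhibition over the triplicate runs exceeds the activity threshold set in the earlier primary screen, cut at about 20% in these data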;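 note: 0% = DMSO wells and 100% = marimastat wells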
ADAM17 confirm – human ADAM17 inhibition, confirmation; shares compounds with ADAM17 inh; recombinant ADAM17, EDANS/DABCYL QFRET peptide cleavage; inhibition, % at 6.95 µM; 65% of 2,900 active;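 active = mean inhibition across replicates above the hit cutoff set in the primary screen, cut at about 8.5% in these data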;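 note: 0% = DMSO wells and 100% = marimastat wells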
Active calls of the source: *; x = not tested or not shown; ! = not active in a repeat.

SMILES	ADAM10 inh	KLK7 zymogen act	ADAM17 inh	PLCg1 inh	PLC-beta3 inh	ADAM10 confirm	ADAM17 ctr	ADAM10 ctr	ADAM17 confirm
Cc1ccc2c(c1)NC(=O)C(CC(=O)NCCCN1CCCCC1)O2 (stereo not given)	-9	0	-2	-1	-1	x	x	x	x
Cc1ccccc1S(=O)(=O)Cc1ccc(C(=O)N2CCN(c3cccc(C)c3C)CC2)o1	22*	0	9.0*	8	-3	5	1	18	12*
O=C(CN1C(=O)NC(Cc2c[nH]c3ccccc23)C1=O)Nc1cccc(S(=O)(=O)N2CCCCCC2)c1 (stereo not given)	21*	0	11*	6	8	4	1	28*	17*
CCn1c2ccccc2c2cc(NC(=O)COC(=O)c3cccc(F)c3)ccc21	2	0	4	-1	1	x	x	x	x
Cc1ccc(NC(=O)CSc2nn(-c3ccc(Cl)cc3)c(=S)s2)cc1S(=O)(=O)N(C)C	25*	0	9.8*	4	4	9	3	28*	20*
NC(=O)[C@@H]1CCCN1C(=O)[C@@H](Cc1ccccc1)NC(=O)[C@H]1O[C@@H](n2ccc(N)nc2=O)[C@H](O)[C@@H]1O	-7	0	-3	1	2	x	x	x	x
Cc1cccc(OCCCSc2nc3ccccc3[nH]2)c1	21*	1	10*	7	6	2	1	17	9.8*
Cn1c(CC(=O)Nc2ccc(Cl)c(Cl)c2)nnc1SCC(=O)Nc1nccs1	3	0	-1	2	2	x	x	x	x
Cc1ccc(S(=O)(=O)Nc2ccc3ccccc3c2)cc1	24*	0	17*	1	1	7	2	13	8
O=C1C[C@@H](C(=O)Nc2ccc(Cl)cc2)[C@@H](c2ccccc2)O1	0	1	2	0	0	x	x	x	x
C[C@@H]1CN([C@H](C)CO)C(=O)c2c(c3ccccc3n2C)-c2ccccc2CO[C@@H]1CN(C)C(=O)Nc1ccc2c(c1)OCO2	22*	0	14*	3	0	4	1	20*	9.5*
C[C@@H](CO)N(Cc1cn(Cc2ccccc2)nn1)S(=O)(=O)c1ccc(F)cc1Br	-7	0	-1	2	-1	x	x	x	x
COC(=O)c1cn(-c2ccc(-c3noc4c3C(=O)N(CC(=O)N3CCOCC3)CC4)cc2)nn1	0	-1	0	-2	-5	x	x	x	x
CCOC(=O)[C@]12CCCC=C1N(Cc1ccc3c(c1)OCO3)C(=O)[C@H](CC(=O)N1CCCC1)C2	-2	-1	-1	4	4	x	x	x	x
Cc1ccccc1CN(c1ccc(C(=O)Nc2ccccc2C(=O)NCc2ccco2)cc1)S(C)(=O)=O	26*	-41	8	-44	-47	20*	4	x	x
O=C(CCn1cccn1)Nc1ccc2c(c1)OCO2	3	0	3	1	-7	x	x	x	x
CCCCCN1CCCCC(NC(=O)c2ccc3ccccc3c2)C1=O (stereo not given)	4	0	1	2	6	x	x	x	x
COc1ccc(S(=O)(=O)N(C)C[C@@H]2OCCCC[C@H](C)Oc3ccc(NC(=O)Nc4ccc(C(F)(F)F)cc4)cc3C(=O)N([C@H](C)CO)C[C@H]2C)cc1	34*	0	13*	2	1	14	5	46*	24*
COc1ccc2nc(NC(=O)C3CCCN3S(=O)(=O)c3ccc(C)cc3)sc2c1 (stereo not given)	22*	1	8.6*	8	7	0	1	13	8
Cc1cccc(C)c1NC(=O)C(CCc1ccccc1)N1CCC(c2ccccc2)CC1 (stereo not given)	1	1	0	0	-4	x	x	x	x
COCCN=c1scc(-c2cc(OC)c(OC)c(OC)c2)n1/N=C/c1c(C)[nH]c2ccccc12	26*	-1	17*	-37	-49	18	8	7	17*
CCOC(=O)C1=C(C)NC(=O)CC1c1ccccc1 (stereo not given)	-1	0	0	0	4	x	x	x	x
O=C(c1cc(-c2ccccc2)on1)N1CCC(Oc2cccnc2)CC1	1	-1	0	-1	1	x	x	x	x
Cc1c(C(O)(c2ccccc2)c2ccccc2)[n+]2ccccc2n1C	3	x	-3	3	2	x	x	x	x
CCOC(=O)[C@@]12CN(C(=O)OC(C)(C)C)CC=C1N(Cc1ccc(OC)cc1)C(=O)[C@H]2CC(=O)N1CCCCC1	-8	0	-3	-2	0	x	x	x	x
SMILES	ADAM10 inh	KLK7 zymogen act	ADAM17 inh	PLCg1 inh	PLC-beta3 inh	ADAM10 confirm	ADAM17 ctr	ADAM10 ctr	ADAM17 confirm
CCC(C)[C@H](N)c1nnc(SCC(=O)c2ccc(Cl)cc2)o1 (stereo not given in full)	15	-1	9.2*	-5	-6	x	x	-8	0
CNc1cc(-c2cccc(C(=O)N3CCOCC3)c2)ncn1	-57	0	-20	-4	-4	x	x	x	x
CCCC(=O)OC12CCCN(C1)/C(=C/c1cccc(Cl)c1)C2 (stereo not given)	-8	0	-2	0	1	x	x	x	x
Oc1cc2c(cc1C(c1ccc(Cl)c(Cl)c1)N1CCCC1)OCO2 (stereo not given)	27*	0	8	3	-3	19	6	x	x
NC(=NCc1ccccc1)NC(=O)OCc1ccccc1	-3	0	-2	-37	1	x	x	x	x
O=C(/C=C/c1cccc(F)c1)Nc1nccs1	-2	0	-1	1	0	x	x	x	x
COc1ccc(S(=O)(=O)n2nc(-c3ccc(Cl)cc3)cc2N)cc1	21*	0	9.0*	9	6	3	1	15	8.9*
Cc1cccc(Oc2cc(NC(=O)c3ccccc3)cc([N+](=O)[O-])c2)c1	22*	0	9.0*	3	-1	7	2	17	12*
Cc1[nH]n(-c2cccc3ccccc23)c(=O)c1C=Nc1ccc2[nH]c(=O)[nH]c2c1	1	0	2	-7	-12	x	x	x	x
Cc1ccc(C2(c3ccccc3)NC(=O)N(CC(=O)NCc3ccccc3)C2=O)cc1C (stereo not given)	23*	0	8	4	3	3	1	x	x

Screening data deposited in PubChem BioAssay by The Scripps Research Institute Molecular Screening Center.
